An excerpt weighted towards active compounds, which were near 3.4% of everything screened.
MITF primary: human MITF inhibition, primary screen. O75030. AlphaScreen MITF homodimerization, bead proximity signal. inhibition, % at 2.6 µM. actives 0.91% (n = 650,000); in the data active = inhibition above about 50%;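 also: 0% = vehicle wells with protein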
Target sequence (O75030 whole entry, looked up): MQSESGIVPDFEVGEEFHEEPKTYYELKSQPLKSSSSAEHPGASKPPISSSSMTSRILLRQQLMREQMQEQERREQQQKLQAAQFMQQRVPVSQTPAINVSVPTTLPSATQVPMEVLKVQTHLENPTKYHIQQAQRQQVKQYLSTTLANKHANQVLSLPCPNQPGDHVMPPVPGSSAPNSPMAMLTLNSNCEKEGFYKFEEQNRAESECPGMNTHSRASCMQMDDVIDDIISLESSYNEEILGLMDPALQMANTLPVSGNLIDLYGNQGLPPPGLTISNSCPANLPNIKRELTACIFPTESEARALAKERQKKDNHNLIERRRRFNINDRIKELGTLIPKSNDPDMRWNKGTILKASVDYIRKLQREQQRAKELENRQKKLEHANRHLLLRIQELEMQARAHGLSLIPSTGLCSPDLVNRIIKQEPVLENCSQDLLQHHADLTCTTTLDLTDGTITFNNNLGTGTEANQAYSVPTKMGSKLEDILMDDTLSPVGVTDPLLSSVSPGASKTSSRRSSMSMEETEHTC
FBW7 activator: activators of human E3 ligase FBW7. AlphaScreen FBW7–phospho-cyclin E peptide binding, activator screen. normalized activity (activation), % at 26.1 µM. actives 0.13% (n = 650,000). AID 1259310; in the data active = normalized activity above about 1.9%;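 also: purified mutant Fbw7 with reduced substrate affinity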
GPR151 ag: activators of human GPR151 | PathHunter beta-arrestin GPR151 cells, luminescence | activation, % at 11.2 µM | actives 1% (n = 650,000) | AID 1508602; in the data active = activation above about 4.9%;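 also: 0% = median of compound wells and 100% = cells with positive control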
TEAD-YAP inh: TEAD-YAP interaction inhibition. HEK-TIYL cells, TEAD-Gal4/YAP UAS-luciferase luminescence. inhibition, % at 9.12 µM. actives 1.4% (n = 640,000); in the data active = inhibition above about 32%;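 also: 0% = median of test compound wells and 100% = reference inhibitor wells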
GPR151 conf act: human GPR151 activation, confirmation screen. shares compounds with GPR151 ag. GPR151 PathHunter beta-arrestin cells, luminescence, 90 min; % of EA-reagent control over plate median. 6,700 tested, under 10 active. activation, % at 11.2 µM. AID 1508609;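 active = mean percent activation across replicates above the confirmation screen cutoff of 4.91%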
GPR119 counter: GPR119 activation, counter-screen for GPR151 activators | GPR119 PathHunter beta-arrestin cells, luminescence, 90 min; 0 = compound-well median, 100 = enzyme-acceptor control | activation, % at 11.2 µM | shares compounds with GPR151 ag | actives 0.3% (n = 6,700);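 active = mean percent activation in the counterscreen above 29.09%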;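 also: counterscreen on off-target GPR119 to flag nonselective hits from the GPR151 activator screen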
* = called active by the depositor.

Screening COc1cc(Cl)c(S(=O)(=O)N2CCN(Cc3ccccc3)CC2)cc1Cl returned MITF primary 10.7, FBW7 activator 0.1, GPR151 ag 6.5*, TEAD-YAP inh 4.8, GPR151 conf act -0.4 and GPR119 counter -16.8.
For Cc1ccccc1CNC(=O)CN(c1cccc([N+](=O)[O-])c1)S(C)(=O)=O the results were MITF primary 5.7, FBW7 activator -0.2, GPR151 ag 6.4*, TEAD-YAP inh 1.8, GPR151 conf act 0.2 and GPR119 counter -13.0.
Cc1nn(Cc2ccc(C(=O)NC3CCCC3)o2)c(C)c1[N+](=O)[O-] was read as MITF primary -0.2, FBW7 activator 0.0, GPR151 ag 5.5*, TEAD-YAP inh 6.5, GPR151 conf act -0.9 and GPR119 counter -15.3.
For COc1cccc(/C=N/NC(=O)c2cc(-c3ccc(C)o3)[nH]n2)c1O the results were MITF primary 40.6, FBW7 activator 0.4, GPR151 ag -0.8 and TEAD-YAP inh 22.0.
Screening O=C(Nc1ccc(F)c(Cl)c1)C1CC1 returned MITF primary 1.5, FBW7 activator 0.1, GPR151 ag 1.1 and TEAD-YAP inh 0.5.
`NC(=O)CCC/C=C\C[C@@H]1[C@@H](/C=C/[C@@H](O)CCc2ccccc2)[C@H](O)C[C@@H]1O` gave MITF primary -1.9, GPR151 ag 7.0*, GPR151 conf act 0.7 and GPR119 counter 3.0.
Screening COc1ccc(N2CCN(C3CC(=O)NC3=O)CC2)cc1 (centres undefined) returned MITF primary 19.0, FBW7 activator 0.3, GPR151 ag 6.3*, TEAD-YAP inh 12.2, GPR151 conf act 1.9 and GPR119 counter 10.8.
O=C(Cn1ncc2c3ccccc3n(Cc3ccc(F)cc3)c2c1=O)NCc1cccnc1 was read as MITF primary -3.9, FBW7 activator 0.1, GPR151 ag -0.7 and TEAD-YAP inh -2.1.
Screening COCCCN(C(=S)Nc1cccc(Cl)c1)C(C)c1ccncc1 (centres undefined) returned MITF primary -5.5, FBW7 activator -0.1, GPR151 ag 5.9*, TEAD-YAP inh -5.3, GPR151 conf act -0.5 and GPR119 counter 5.1.
`O=C1c2cccnc2C(=O)N1Cc1ccc(S(=O)(=O)N2CCCc3ccccc32)cc1` gave MITF primary 6.2, FBW7 activator -0.1, GPR151 ag 5.9*, TEAD-YAP inh 2.3, GPR151 conf act 0.3 and GPR119 counter -3.0.
C#CCSc1nsc(NC(=O)Nc2cccc(F)c2)n1 was read as MITF primary 0.7, FBW7 activator 0.1, GPR151 ag 7.1*, TEAD-YAP inh 35.5*, GPR151 conf act 0.7 and GPR119 counter -0.9.
COc1ccc(C(=O)O/N=C(\N)c2ccccn2)cc1OC was read as MITF primary -2.1, FBW7 activator 0.1, GPR151 ag -1.3 and TEAD-YAP inh -64.3.
`O=C(NCCCN1CCOCC1)c1ccc(F)c(-n2ncc3cc(Nc4c(Cl)cccc4Cl)ccc32)c1` gave MITF primary 14.2, FBW7 activator -0.1, GPR151 ag -1.0 and TEAD-YAP inh 4.6.
Screening O=C(Nn1c(-c2cccc(Cl)c2)nc2ccccc2c1=O)c1ccc2ccccc2n1 returned MITF primary 8.3, FBW7 activator -0.1, GPR151 ag 0.6 and TEAD-YAP inh 4.8.
`Cc1c(Cl)cccc1NC(=O)c1cc([N+](=O)[O-])ccc1N1CCN(C)CC1` gave MITF primary 0.4, FBW7 activator 0.0, GPR151 ag 6.2*, TEAD-YAP inh 10.9, GPR151 conf act 1.2 and GPR119 counter 18.5.
CN(CCOc1cc(-c2cn[nH]c2)ccc1NC(=O)C1COc2ccc(F)cc2C1)Cc1ccccc1 (centres undefined) was read as MITF primary 22.9, FBW7 activator 0.1, GPR151 ag -1.5 and TEAD-YAP inh 10.0.
For COC(=O)C1CCN(C(=O)/C(=C\c2ccccc2)c2ccccc2)CC1 the results were MITF primary -1.6, FBW7 activator -0.1, GPR151 ag 0.9 and TEAD-YAP inh -0.5.
For Cc1ccc2ccc(C(Nc3ccccn3)c3ccc(C)c(C)c3)c(O)c2n1 (centres undefined) the results were MITF primary 9.3, FBW7 activator 0.0, GPR151 ag -0.4 and TEAD-YAP inh 10.2.

Bioassay records from PubChem BioAssay.
